Measured values taken from PubChem BioAssay (Tox21).
Unmarked numbers belong to inactive results. The source made the active and inactive calls. Calls follow the shape of the full dose curve.

Assay: qHTS assay to identify small molecule agonists of the estrogen related receptor (ERR) signaling pathway from Tox21 library (AID 1224849); also: nearly all actives have a fitted effect of over 15% in size
Details: ERR reporter cell line, ONE-Glo luciferase, 18 h; at 92.4 µM (top of the series) unless noted
How it was run: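 Screening used an NTP-provided ERR luciferase cell line. Compounds in DMSO were added 6 h after seeding and left 18 h at 37 C before a 30 min ONE-Glo step and luminescence reading.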
% is scaled to controls: 0 for no effect and ±100 for the full control effect.

Compound	activity change, positive = activation
COc1nc(C)nc(NC(=O)NS(=O)(=O)c2ccccc2OCCCl)n1	-0.581%
C=CCCC=C	2.68%
CC(C)(C)c1ccc(OC(=O)c2ccccc2O)cc1	132% (active)
Cc1ncc(CO)c(CN)c1O	4.27% [at 42.5 µM]
Cc1nc(N)nc(N)c1-c1ccc(Cl)c(Cl)c1	-56.5% [at 42.5 µM]
CCOc1ccc(OCC)c(Cl)c1	4.33%
O=S(=O)(O)C(F)(F)F	4.04%
CCCCCCn1c(=O)c2c(ncn2C)n(C)c1=O	-1.88% [at 42.5 µM]
O=CCCc1ccccc1	7.2%
CCCc1c2oc(C(=O)O)cc(=O)c2cc2c(=O)cc(C(=O)O)n(CC)c12	1.31% [at 42.5 µM]
CCCCCCCCCC#N	-15.2%
Clc1cccc(-c2cc(Cl)cc(Cl)c2)c1	-3.25%
CN1CCN(C2=Nc3cc(F)ccc3Cc3ccccc32)CC1	0.425% [at 42.5 µM]
